Of roughly 8,800 targets only a part is listed; those with a hit were picked by preference. About 0.5% of all pairs of compound and target were hits. Values without a mark were called inactive.
Key:
Assay in all cases: log2 fold change, soluble protein after heating vs DMSO (PISA); higher = thermal stabilisation; K562 lysate, 10 uM; active = over 0.2 and 3.5 SD of the protein, either way, in both replicates (recomputed)
alvocidib = compound: CN1CC[C@H](c2c(O)cc(O)c3c(=O)cc(-c4ccccc4Cl)oc23)[C@H](O)C1 [alvocidib]
Method in brief: (§1)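 K562 pellets were dounce-homogenised in PBS pH 7.4 with 1 mM MgCl2, and the crude extract at 1 mg/mL protein was treated with 10 μM compound for 30 min. Aliquots were heated for 3 min across 48°C-58°C, pooled, and brought to 0.5% NP-40 at 4°C; soluble protein was the supernatant after 21,000xg for 90 min. Soluble protein was quantified by TMTpro 16plex LC-MS/MS with channel sums equalised, and reported as log2 fold change in thermal stability against DMSO controls, with values from duplicates.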

Tubastatin A = compound: CN1CCc2c(c3ccccc3n2Cc2ccc(C(=O)NO)cc2)C1 [Tubastatin A]
Method in brief: as §1

[1] = compound: CNC(=O)C1=CC=CC=C1NC2=NC(=NC=C2Cl)NC3=C(C=C(C=C3)N4CCOCC4)OC
Method in brief: as §1

defactinib = compound: CNC(=O)c1ccc(Nc2ncc(C(F)(F)F)c(NCc3nccnc3N(C)S(C)(=O)=O)n2)cc1 [defactinib]
Method in brief: as §1

[2] = compound: CNc1nc(-c2ccc3c(N)n[nH]c3c2)cc(N2C[C@@H](C(=O)NC3CCCCC3)CC[C@H]2C)n1
Method in brief: as §1

encorafenib = compound: COC(=O)N[C@@H](C)CNc1nccc(-c2cn(C(C)C)nc2-c2cc(Cl)cc(NS(C)(=O)=O)c2F)n1 [encorafenib]
Method in brief: as §1

[3] = compound: COC(=O)[C@H](CCSC)NC(=O)C1=C(C=C(C=C1)NC[C@H](CS)N)C2=CC=CC=C2
Method in brief: as §1

alisertib = compound: COc1cc(Nc2ncc3c(n2)-c2ccc(Cl)cc2C(c2c(F)cccc2OC)=NC3)ccc1C(=O)O [alisertib]
Method in brief: as §1

[4] = compound: COc1cc2nc(-c3cc(F)ccc3O)nc(N[C@@H]3CNC[C@H]3C(C)(C)O)c2cc1OC
Method in brief: as §1

gefitinib = compound: COc1cc2ncnc(Nc3ccc(F)c(Cl)c3)c2cc1OCCCN1CCOCC1 [gefitinib]
Method in brief: as §1

lapatinib = compound: CS(=O)(=O)CCNCc1ccc(-c2ccc3ncnc(Nc4ccc(OCc5cccc(F)c5)c(Cl)c4)c3c2)o1 [lapatinib]
Method in brief: as §1

pictilisib = compound: CS(=O)(=O)N1CCN(Cc2cc3nc(-c4cccc5[nH]ncc45)nc(N4CCOCC4)c3s2)CC1 [pictilisib]
Method in brief: as §1

crizotinib = compound: C[C@@H](Oc1cc(-c2cnn(C3CCNCC3)c2)cnc1N)c1c(Cl)ccc(F)c1Cl [crizotinib]
Method in brief: as §1

[5] = compound: C[C@H](C1=CC=C(C=C1)C(=O)NC2=C3C=CNC3=NC=C2)N
Method in brief: as §1

duvelisib = compound: C[C@H](Nc1ncnc2nc[nH]c12)c1cc2cccc(Cl)c2c(=O)n1-c1ccccc1 [duvelisib]
Method in brief: as §1

gandotinib = compound: Cc1cc(Nc2cc(CN3CCOCC3)c3nc(C)c(Cc4ccc(Cl)cc4F)n3n2)n[nH]1 [gandotinib]
Method in brief: as §1

tozasertib = compound: Cc1cc(Nc2cc(N3CCN(C)CC3)nc(Sc3ccc(NC(=O)C4CC4)cc3)n2)n[nH]1 [tozasertib]
Method in brief: as §1

doramapimod = compound: Cc1ccc(-n2nc(C(C)(C)C)cc2NC(=O)Nc2ccc(OCCN3CCOCC3)c3ccccc23)cc1 [doramapimod]
Method in brief: as §1

bafetinib = compound: Cc1ccc(NC(=O)c2ccc(CN3CC[C@H](N(C)C)C3)c(C(F)(F)F)c2)cc1Nc1nccc(-c2cncnc2)n1 [bafetinib]
Method in brief: as §1

[6] = compound: Cc1cccc(CC(=O)N2CCc3c2ccc(-c2cn(C)c4ncnc(N)c24)c3F)n1
Method in brief: as §1

UniProt Q9H6V9, sequence (Q9H6V9 whole entry, looked up): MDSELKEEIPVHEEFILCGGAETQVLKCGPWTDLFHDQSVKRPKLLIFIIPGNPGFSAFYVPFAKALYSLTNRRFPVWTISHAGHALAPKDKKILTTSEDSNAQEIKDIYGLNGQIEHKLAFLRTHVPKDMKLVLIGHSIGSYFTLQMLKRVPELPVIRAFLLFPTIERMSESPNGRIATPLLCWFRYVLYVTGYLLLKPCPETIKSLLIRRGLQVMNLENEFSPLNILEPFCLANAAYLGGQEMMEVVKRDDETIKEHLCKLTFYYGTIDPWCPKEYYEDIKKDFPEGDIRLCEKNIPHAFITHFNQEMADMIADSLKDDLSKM
UniProt Q07866, sequence (Q07866 whole entry, looked up): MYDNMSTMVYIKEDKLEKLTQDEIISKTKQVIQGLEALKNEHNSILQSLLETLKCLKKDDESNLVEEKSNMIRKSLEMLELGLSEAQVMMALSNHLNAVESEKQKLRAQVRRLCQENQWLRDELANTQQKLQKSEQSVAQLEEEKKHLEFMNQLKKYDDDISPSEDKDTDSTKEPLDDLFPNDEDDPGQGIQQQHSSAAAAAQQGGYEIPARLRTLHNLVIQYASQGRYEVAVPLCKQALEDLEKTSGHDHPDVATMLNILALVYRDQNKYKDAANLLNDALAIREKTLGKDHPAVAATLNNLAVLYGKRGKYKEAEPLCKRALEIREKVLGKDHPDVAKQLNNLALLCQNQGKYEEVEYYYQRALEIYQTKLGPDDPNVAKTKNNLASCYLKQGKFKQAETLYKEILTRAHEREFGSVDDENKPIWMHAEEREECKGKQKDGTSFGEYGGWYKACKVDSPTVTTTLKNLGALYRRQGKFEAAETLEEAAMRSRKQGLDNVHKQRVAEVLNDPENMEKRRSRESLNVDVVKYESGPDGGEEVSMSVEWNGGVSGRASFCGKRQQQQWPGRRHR
UniProt Q92615, sequence (Q92615 whole entry, looked up): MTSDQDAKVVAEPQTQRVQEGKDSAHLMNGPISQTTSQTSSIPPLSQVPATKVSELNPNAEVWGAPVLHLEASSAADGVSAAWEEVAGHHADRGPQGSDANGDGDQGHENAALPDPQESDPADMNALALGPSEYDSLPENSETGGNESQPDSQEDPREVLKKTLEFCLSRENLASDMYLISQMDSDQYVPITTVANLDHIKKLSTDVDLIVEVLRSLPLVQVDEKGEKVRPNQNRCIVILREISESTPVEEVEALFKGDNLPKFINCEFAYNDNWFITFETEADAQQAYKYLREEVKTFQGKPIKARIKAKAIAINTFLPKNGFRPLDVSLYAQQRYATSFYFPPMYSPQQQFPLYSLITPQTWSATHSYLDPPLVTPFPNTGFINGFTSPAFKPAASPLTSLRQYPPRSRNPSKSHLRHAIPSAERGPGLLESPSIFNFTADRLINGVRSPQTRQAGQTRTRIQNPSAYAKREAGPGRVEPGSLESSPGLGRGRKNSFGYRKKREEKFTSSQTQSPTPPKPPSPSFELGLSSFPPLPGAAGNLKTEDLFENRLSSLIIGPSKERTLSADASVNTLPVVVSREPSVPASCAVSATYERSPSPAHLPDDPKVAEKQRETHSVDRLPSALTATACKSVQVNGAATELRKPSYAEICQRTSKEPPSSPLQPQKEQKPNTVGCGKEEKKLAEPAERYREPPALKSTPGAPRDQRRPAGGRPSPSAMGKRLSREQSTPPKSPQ
UniProt O60244, sequence (O60244 whole entry, looked up): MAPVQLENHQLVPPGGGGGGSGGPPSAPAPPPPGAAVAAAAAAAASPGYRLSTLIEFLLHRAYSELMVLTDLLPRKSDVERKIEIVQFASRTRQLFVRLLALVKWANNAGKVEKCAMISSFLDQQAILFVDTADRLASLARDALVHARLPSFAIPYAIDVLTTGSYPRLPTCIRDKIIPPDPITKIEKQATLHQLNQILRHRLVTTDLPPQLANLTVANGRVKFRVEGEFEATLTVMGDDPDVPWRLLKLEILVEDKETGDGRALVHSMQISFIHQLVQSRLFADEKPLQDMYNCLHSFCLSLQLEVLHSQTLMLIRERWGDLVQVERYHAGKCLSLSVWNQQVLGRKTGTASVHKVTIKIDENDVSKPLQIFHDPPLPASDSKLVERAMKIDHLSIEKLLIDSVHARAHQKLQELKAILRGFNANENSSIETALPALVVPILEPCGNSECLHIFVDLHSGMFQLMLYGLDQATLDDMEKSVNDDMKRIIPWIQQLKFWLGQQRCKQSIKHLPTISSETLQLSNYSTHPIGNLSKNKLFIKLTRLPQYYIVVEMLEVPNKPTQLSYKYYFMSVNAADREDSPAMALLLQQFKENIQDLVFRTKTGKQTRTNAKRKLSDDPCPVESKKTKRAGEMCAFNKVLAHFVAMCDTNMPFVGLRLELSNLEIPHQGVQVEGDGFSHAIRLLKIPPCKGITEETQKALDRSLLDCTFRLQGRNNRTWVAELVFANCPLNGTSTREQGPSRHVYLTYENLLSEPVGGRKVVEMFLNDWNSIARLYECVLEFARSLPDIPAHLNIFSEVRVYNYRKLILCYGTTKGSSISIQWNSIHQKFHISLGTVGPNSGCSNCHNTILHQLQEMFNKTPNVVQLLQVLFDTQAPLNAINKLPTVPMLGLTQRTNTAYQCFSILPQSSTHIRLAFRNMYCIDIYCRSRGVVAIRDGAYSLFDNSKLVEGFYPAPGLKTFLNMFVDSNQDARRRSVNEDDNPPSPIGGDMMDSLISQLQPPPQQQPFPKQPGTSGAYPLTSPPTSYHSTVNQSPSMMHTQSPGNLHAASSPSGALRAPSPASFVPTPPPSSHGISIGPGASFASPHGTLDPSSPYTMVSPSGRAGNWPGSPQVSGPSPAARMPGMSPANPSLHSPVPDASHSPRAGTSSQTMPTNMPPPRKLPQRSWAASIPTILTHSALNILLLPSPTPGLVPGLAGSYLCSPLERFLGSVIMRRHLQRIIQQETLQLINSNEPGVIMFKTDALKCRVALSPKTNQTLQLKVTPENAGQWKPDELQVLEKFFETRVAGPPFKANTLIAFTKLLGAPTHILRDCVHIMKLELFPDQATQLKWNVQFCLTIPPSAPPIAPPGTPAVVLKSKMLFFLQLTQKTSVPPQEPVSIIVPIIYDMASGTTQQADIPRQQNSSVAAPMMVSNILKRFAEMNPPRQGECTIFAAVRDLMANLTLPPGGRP
UniProt Q14149, sequence (Q14149 whole entry, looked up): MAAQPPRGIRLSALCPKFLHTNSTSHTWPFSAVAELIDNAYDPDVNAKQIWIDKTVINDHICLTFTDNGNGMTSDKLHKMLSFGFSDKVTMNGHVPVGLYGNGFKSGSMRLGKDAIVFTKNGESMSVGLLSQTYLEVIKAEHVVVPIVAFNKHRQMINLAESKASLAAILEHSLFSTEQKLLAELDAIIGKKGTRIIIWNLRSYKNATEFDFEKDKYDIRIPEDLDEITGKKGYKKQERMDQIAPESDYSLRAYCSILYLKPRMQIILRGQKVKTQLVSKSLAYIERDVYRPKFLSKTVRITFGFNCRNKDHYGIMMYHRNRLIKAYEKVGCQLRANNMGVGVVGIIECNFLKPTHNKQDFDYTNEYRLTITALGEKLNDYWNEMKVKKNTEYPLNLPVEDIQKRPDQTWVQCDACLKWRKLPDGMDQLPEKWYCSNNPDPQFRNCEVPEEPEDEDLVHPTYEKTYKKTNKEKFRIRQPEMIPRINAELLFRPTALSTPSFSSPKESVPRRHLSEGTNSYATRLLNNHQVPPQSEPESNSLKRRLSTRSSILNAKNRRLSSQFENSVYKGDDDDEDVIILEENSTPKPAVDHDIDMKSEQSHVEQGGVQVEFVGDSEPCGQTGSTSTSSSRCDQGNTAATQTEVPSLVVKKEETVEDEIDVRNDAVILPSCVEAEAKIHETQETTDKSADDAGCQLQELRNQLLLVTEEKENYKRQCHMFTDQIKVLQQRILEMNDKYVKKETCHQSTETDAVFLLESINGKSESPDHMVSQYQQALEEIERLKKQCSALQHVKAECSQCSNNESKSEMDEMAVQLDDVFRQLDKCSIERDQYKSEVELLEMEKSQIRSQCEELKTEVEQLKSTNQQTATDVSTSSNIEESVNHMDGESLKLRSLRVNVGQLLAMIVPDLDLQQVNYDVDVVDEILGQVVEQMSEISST
UniProt P45985, sequence (P45985 whole entry, looked up): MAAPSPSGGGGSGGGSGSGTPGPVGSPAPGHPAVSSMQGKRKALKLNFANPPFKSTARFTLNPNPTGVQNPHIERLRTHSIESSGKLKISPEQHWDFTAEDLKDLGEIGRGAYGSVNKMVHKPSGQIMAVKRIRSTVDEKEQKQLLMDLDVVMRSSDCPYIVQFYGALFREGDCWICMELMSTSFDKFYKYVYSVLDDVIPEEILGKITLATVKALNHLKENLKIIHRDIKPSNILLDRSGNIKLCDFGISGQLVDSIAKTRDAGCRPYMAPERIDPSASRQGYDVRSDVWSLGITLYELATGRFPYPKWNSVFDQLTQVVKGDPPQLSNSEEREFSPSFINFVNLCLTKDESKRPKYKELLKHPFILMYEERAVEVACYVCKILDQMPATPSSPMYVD
UniProt P27361, sequence (P27361 whole entry, looked up): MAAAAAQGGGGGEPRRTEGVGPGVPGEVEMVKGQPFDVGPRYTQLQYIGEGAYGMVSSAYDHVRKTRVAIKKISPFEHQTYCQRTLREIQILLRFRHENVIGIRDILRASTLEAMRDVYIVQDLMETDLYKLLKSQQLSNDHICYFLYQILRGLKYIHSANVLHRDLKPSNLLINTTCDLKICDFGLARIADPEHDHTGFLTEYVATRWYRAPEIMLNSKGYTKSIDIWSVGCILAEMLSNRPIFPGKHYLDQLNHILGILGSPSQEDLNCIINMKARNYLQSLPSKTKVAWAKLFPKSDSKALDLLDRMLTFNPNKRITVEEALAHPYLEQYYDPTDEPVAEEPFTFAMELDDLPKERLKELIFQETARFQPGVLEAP

Row | Target | log2 fold change (alvocidib) | log2 fold change (Tubastatin A) | log2 fold change [1] | log2 fold change (defactinib) | log2 fold change [2] | log2 fold change (encorafenib) | log2 fold change [3] | log2 fold change (alisertib) | log2 fold change [4] | log2 fold change (gefitinib) | log2 fold change (lapatinib) | log2 fold change (pictilisib) | log2 fold change (crizotinib) | log2 fold change [5] | log2 fold change (duvelisib) | log2 fold change (gandotinib) | log2 fold change (tozasertib) | log2 fold change (doramapimod) | log2 fold change (bafetinib) | log2 fold change [6]
1 | MORC2 (UniProt Q9Y6X9) | 0.018 | -0.095 | 0 | 0.013 | -0.012 | 0.02 | 0.025 | 0.001 | -0.008 | -0.02 | 0.016 | 0.015 | -0.012 | -0.049 | 0.04 | -0.032 | 0.008 | 0.012 | -0.032 | 0.043
2 | MED17 (UniProt Q9NVC6) | -0.001 | -0.093 | 0.025 | -0.035 | -0.019 | 0.03 | -0.017 | -0.012 | 0.023 | -0.015 | 0.003 | 0.018 | -0.029 | -0.058 | -0.005 | -0.037 | -0.043 | 0.008 | -0.005 | 0.034
3 | MBLAC2 (UniProt Q68D91) | -0.011 | 0.033 | 0.041 | 0.059 | -0.096 | 0.06 | -0.003 | 0.005 | 0.013 | 0.033 | -0.012 | -0.008 | 0.025 | -0.027 | 0.038 | 0.036 | 0.084 | 0.033 | -0.049 | 0.006
4 | MON2 isoform 5 (UniProt Q7Z3U7) | 0.003 | -0.149 | 0.018 | 0.023 | -0.014 | 0.034 | -0.035 | -0.004 | 0 | 0.005 | -0.034 | -0.027 | -0.077 | -0.042 | 0.003 | -0.031 | 0.001 | -0.011 | -0.035 | 0.12
5 | LRPPRC (UniProt P42704) | 0.076 | -0.091 | 0.011 | 0.037 | -0.041 | 0.005 | 0.079 | 0.029 | -0.006 | -0.005 | -0.01 | 0.048 | -0.062 | 0.058 | -0.005 | -0.189 | 0.023 | 0.022 | -0.008 | 0.045
6 | MORC3 (UniProt Q14149) | -0.015 | -0.098 | 0.017 | 0.018 | -0.028 | 0.007 | 0.038 | -0.003 | 0.021 | -0.01 | 0.021 | -0.037 | -0.02 | 0.005 | -0.001 | -0.053 | 0.001 | 0.024 | -0.001 | 0.014
7 | MAPKAPK3 (UniProt Q16644) | 0.038 | -0.125 | 0.015 | 0.033 | -0.11 | -0.015 | 0.055 | -0.055 | 0.006 | 0.148 | 0 | -0.013 | -0.026 | 0.034 | -0.038 | -0.044 | 0.046 | -0.025 | 0.026 | -0.014
8 | KNOP1 (UniProt Q1ED39) | -0.004 | 0.151 | 0.062 | 0.413 (active) | 0.337 | -0.023 | 0.022 | -0.065 | 0.097 | -0.03 | -0.046 | 0.03 | -0.068 | 0.004 | 0.022 | 0.027 | -0.085 | 0.1 | -0.06 | -0.011
9 | MLXIP (UniProt Q9HAP2) | -0.035 | -0.016 | -0.049 | -0.029 | -0.017 | 0.027 | -0.016 | 0.002 | -0.051 | -0.047 | -0.009 | -0.049 | -0.023 | -0.052 | -0.078 | -0.032 | 0.019 | 0.009 | -0.01 | 0.043
10 | MAP2K4 isoform 2 (UniProt P45985) | 0.137 | -0.08 | 0.081 | 0.013 | 0.061 | 0.122 | 0.087 | -0.069 | -0.022 | -0.032 | -0.036 | -0.077 | -0.086 | 0.619 (active) | -0.012 | -0.031 | -0.087 | -0.032 | -0.05 | -0.059
11 | KIF14 (UniProt Q15058) | -0.031 | -0.217 | 0.032 | 0.043 | 0.011 | 0.038 | 0.045 | -0.028 | 0.013 | 0.001 | 0.016 | -0.277 | -0.053 | -0.082 | 0.025 | -0.011 | 0.002 | 0.046 | -0.087 | 0.042
12 | LDAH isoform 2 (UniProt Q9H6V9) | 0.003 | -0.124 | -0.012 | 0.012 | -0.027 | -0.03 | 0.048 | 0 | -0.036 | 0.004 | 0.014 | 0.006 | -0.062 | -0.016 | 0.008 | -0.036 | 0.06 | 0.021 | -0.01 | 0.143
13 | MAPK3 (UniProt P27361) | 0.018 | 0.037 | 0.29 (active) | 0.061 | 0.079 | -0.035 | 0.05 | -0.028 | 0.052 | -0.018 | -0.028 | 0 | -0.01 | -0.021 | -0.01 | 0.089 | -0.038 | -0.023 | 0.021 | -0.043
14 | LARP4B (UniProt Q92615) | 0.001 | -0.118 | 0.005 | 0.023 | -0.027 | 0.024 | 0.015 | 0.025 | -0.013 | -0.006 | 0.01 | 0.016 | -0.019 | -0.051 | -0.033 | 0.029 | -0.009 | -0.044 | -0.047 | 0.096
15 | KLC1 isoform 6 (UniProt Q07866) | -0.015 | -0.038 | 0.02 | -0.003 | -0.018 | 0.002 | 0.002 | 0.002 | 0.014 | -0.009 | -0.011 | -0.001 | 0 | -0.009 | -0.031 | -0.073 | -0.004 | 0.026 | -0.008 | 0.005
16 | MED14 (UniProt O60244) | -0.017 | -0.068 | 0.051 | -0.008 | 0.015 | 0.012 | 0.003 | -0.028 | -0.018 | 0.001 | -0.032 | -0.006 | -0.016 | -0.058 | -0.033 | -0.016 | 0.046 | -0.028 | -0.036 | 0.037
